{
  "source": "PubChem BioAssay (NCATS)",
  "note": "Results filed as inconclusive are left out. Unmarked numbers belong to inactive results. Activity calls are given as the source filed them. The call rests on the fitted dose curve. On the % scale 0 is the no-effect control and ±100 the full control effect; potency means the concentration at half of the fitted maximal effect.",
  "data": [
    {"test": "Cytotoxicity counterscreen for inhibitors of SARS-CoV-2 cell entry (AID 1645845); further: nearly all actives have a fitted effect of over 50% in size", "conditions": "cell viability (SARS-CoV-2 entry assay cells); series mostly up to 57.1 µM; activity change, negative = cytotoxicity: at the top concentration", "how_it_was_run": "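48 h compound treatment (after 1 h preincubation), HEK293-ACE2 cells, 37 C/5% CO2; ATP luminescence endpoint; normalized to cell wells and media blanks.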", "units": {"activity change, negative = cytotoxicity": "%"}, "values": [
      {"smiles": "COc1cc(N2CCC(N)CC2)ccc1Nc1ncc(Cl)c(-c2c[nH]c3ccccc23)n1", "Potency": "31.6 µM (active)"},
      {"smiles": "CCN(CC)CCNc1ccc(C)c2sc3ccccc3c(=O)c12", "Potency": "28.2 µM (active)"},
      {"smiles": "Cc1ccc(Nc2cc(N[C@@H]3CCCC[C@@H]3N)nnc2C(N)=O)nc1C", "outcome": "inactive"},
      {"smiles": "Cc1ccc2cc(-c3c(C)ccc(C(=O)c4c(-c5ccccc5)n(C)n(-c5ccccc5)c4=O)c3N)ccc2n1", "activity change, negative = cytotoxicity": -4.8},
      {"smiles": "CN1C(=O)N(c2cc(Cl)cc(Cl)c2)C(=O)[C@]12CN(Cc1cc(C(=O)O)cs1)C[C@H]2c1ccc(C#N)cc1", "activity change, negative = cytotoxicity": -2.41},
      {"smiles": "Cc1cc(C(=O)Nc2cc(Oc3ccc4nc(NC(=O)C5CC5)cn4n3)ccc2C)n(C)n1", "activity change, negative = cytotoxicity": -27.6},
      {"smiles": "Cc1ccc(C(=O)Nc2ccc(Oc3cc4cnn(C)c4cc3-c3cn[nH]c3)c(F)c2)c(=O)n1-c1ccc(F)cc1", "activity change, negative = cytotoxicity": -24.5},
      {"smiles": "C[C@H](Nc1ncnc2nc[nH]c12)c1cc2cccc(Cl)c2c(=O)n1-c1ccccc1", "activity change, negative = cytotoxicity": 2.56},
      {"smiles": "O=C(CCl)Nc1cccc(NC2=NS(=O)(=O)c3ccccc32)c1", "outcome": "inactive"},
      {"smiles": "O=C(Nc1cccc(C(F)(F)F)c1)c1cccc2cc(Oc3cc(CO)ncn3)ccc12", "outcome": "inactive"},
      {"smiles": "CCn1c(=O)c(-c2ccc(-c3cncs3)cc2Cl)cc2cnc(Nc3ccc(N4CCN(C)CC4)cc3)nc21", "outcome": "inactive"},
      {"smiles": "Cc1cc(F)c(C(=O)Nc2cccc(-c3nncn3C(C)C)n2)cc1-n1cnc(C2CC2)c1", "Potency": "31.6 µM (active)"},
      {"smiles": "O=C(Cc1cccc(OC(F)(F)F)c1)Nc1ccc(CCCCc2nnc(NC(=O)Cc3ccccn3)s2)nn1", "activity change, negative = cytotoxicity": 1.82},
      {"smiles": "Cc1ncc(NC(=O)c2cccc(C(F)(F)F)c2)cc1-c1cnc(OC2CCOCC2)c(N2CCOCC2)c1", "activity change, negative = cytotoxicity": -15.9},
      {"smiles": "CNC(=O)c1cc(Oc2ccc3nc(N[C@@H]4CCCC[C@H]4O)sc3c2)ccn1", "activity change, negative = cytotoxicity": -49.9},
      {"smiles": "Cc1cc(Nc2ncnc3ccc(NC4=NC(C)(C)CO4)cc23)ccc1Oc1ccn2ncnc2c1", "activity change, negative = cytotoxicity": -9.28},
      {"smiles": "Cc1ccc(C(=O)Nc2ccc(CN3CCN(C)CC3)c(C(F)(F)F)c2)cc1C#Cc1cnc2[nH]ncc2c1", "Potency": "31.6 µM (active)"},
      {"smiles": "Cn1cc(-c2cc(Oc3cc(F)c(NC(=O)C4(C(=O)Nc5ccccc5)CC4)cc3F)ccn2)cn1", "activity change, negative = cytotoxicity": -27.8},
      {"smiles": "O=C(Nc1cnn2ccc(N3CCC[C@@H]3c3cc(F)ccc3F)nc12)N1CC[C@H](O)C1", "outcome": "inactive"},
      {"smiles": "Cc1ccc(Nc2ncc3c(n2)N(C)C(=O)N(c2cc(NC(=O)c4cccc(C(F)(F)F)c4)ccc2C)C3)cn1", "activity change, negative = cytotoxicity": -20.3},
      {"smiles": "NC[C@@](O)(c1ccc(Cl)cc1)c1ccc(-c2cn[nH]c2)cc1", "Potency": "28.2 µM (active)"},
      {"smiles": "C=C1C(=O)O[C@H]2C[C@H](C)C(/C=C/C(C)=O)=CC[C@H]12", "Potency": "31.6 µM (active)"},
      {"smiles": "O=c1[nH]nc2c3c(cccc13)NC(CN1Cc3ccccc3C1)=N2", "outcome": "inactive"},
      {"smiles": "CNC(=O)[C@H](Cc1c[nH]c2ccccc12)NC(=O)[C@@H](CC(=O)NO)CC(C)C", "outcome": "inactive"},
      {"smiles": "CO[C@H]1/C=C/O[C@@]2(C)Oc3c(C)c(O)c4c(O)c(c(/C=N\\N5CCN(C6CCCC6)CC5)c(O)c4c3C2=O)NC(=O)/C(C)=C\\C=C\\[C@H](C)[C@H](O)[C@@H](C)[C@@H](O)[C@@H](C)[C@H](OC(C)=O)[C@@H]1C", "activity change, negative = cytotoxicity": -17.9},
      {"smiles": "COCC(=O)NC/C=C/c1ccc2ncnc(Nc3ccc(Oc4ccc(C)nc4)c(C)c3)c2c1", "activity change, negative = cytotoxicity": -11.9},
      {"smiles": "C=C1[C@H](OC(=O)/C=C(\\C)CC)C[C@@H](C(C)C)[C@@H]2[C@H]([C@@H](C)OC(C)=O)C(=O)C[C@@H]12", "outcome": "inactive"},
      {"smiles": "CC[C@H]1OC(=O)[C@H](C)C(=O)[C@H](C)[C@@H](O[C@H]2O[C@H](C)C[C@H](N(C)C)[C@H]2O)[C@](C)(OC)C[C@@H](C)C(=O)[C@H](C)[C@H]2N(CCCCn3cnc(-c4cccnc4)c3)C(=O)O[C@]12C", "outcome": "inactive"},
      {"smiles": "Cn1ncnc1[C@H]1c2n[nH]c(=O)c3cc(F)cc(c23)N[C@@H]1c1ccc(F)cc1", "activity change, negative = cytotoxicity": -31.4}
    ]}
  ]
}
